# Laboratory results published in PubChem BioAssay (EPA / NIEHS).
# Inconclusive results are not listed. The source made the active and inactive calls. How the source made its calls: active means hit-call score of the fitted dose curve at least 0.9, where 1 is the maximum; inconclusive means response in the unintended direction; inactive means score below 0.9.
# Assays:
# [1] = target: Cytochrome P450 3A4 (Homo sapiens) (UniProt P08684); assay: NVS_ADME_hCYP3A4: NovaScreen (NVS) CYP450-related Enzyme Activity (ADME) Assay for human CYP3A4 (AID 2283110)
# Outline: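 Cell-free recombinant enzyme expressed in insect cells; fluorescent substrate turnover read after 0.33 h, acetonitrile as negative control. Primary screen in duplicate at 10 uM, actives then tested in concentration series.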
# [2] = target: Cytochrome P450 2C19 (Homo sapiens) (UniProt P33261); assay: NVS_ADME_hCYP2C19: NovaScreen (NVS) CYP450-related Enzyme Activity (ADME) Assay for human CYP2C19 (AID 2283113);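 on AC50: potency for inhibition seen as loss of fluorescent signal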
# Outline: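 Cell-free assay of recombinant human CYP2C19 expressed in insect cells, with a fluorogenic substrate; fluorescence intensity read 1 hour after dosing. Loss of signal relative to acetonitrile negative control indicates inhibition. Primary screen at 10 uM in duplicate, then concentration series.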
# [3] = target: human CYP2C9, CYP2C9 (gene 1559) (UniProt P11712); assay: NVS_ADME_hCYP2C9: NovaScreen (NVS) CYP450-related Enzyme Activity (ADME) Assay for human CYP2C9 (AID 2283108)
# Outline: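 Recombinant human CYP2C9 expressed in SF9 cells, fluorogenic substrate, fluorescence read 0.75 h after dosing. Chemicals first run in duplicate at 10 uM, with actives followed in concentration series; loss of signal versus acetonitrile baseline.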
# [4] = target: human Acetylcholinesterase (AChE), ACHE (gene 43) (UniProt P22303); assay: NVS_ENZ_hAChE: NovaScreen (NVS) Enzymatic Assay for human Acetylcholinesterase (AChE) (AID 2283129)
# Outline: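 Cell-free colorimetric enzyme-activity assay; compounds read 0.33 hour after dosing, loss of signal vs DMSO baseline. Primary screen in duplicate at 25 uM single concentration, with active compounds retested in concentration series.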
# [5] = target: human AMP-activated Protein Kinase, alpha 1 (AMPKa1), PRKAA1 (gene 5562) (UniProt Q13131); assay: NVS_ENZ_hAMPKa1: NovaScreen (NVS) Enzymatic Assay for human AMP-activated Protein Kinase, alpha 1 (AMPKa1) (AID 2283130)
# Outline: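 Recombinant human AMPKα1 activity was measured cell-free by fluorescent substrate conversion with electrophoretic mobility-shift separation, 1 h after dosing. Duplicate single-point screening was at 25 uM; actives (≥30% inhibition) were retested in concentration-response up to 50 uM.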
# [6] = target: human Caspase 5 (CASP5), CASP5 (gene 838) (UniProt P51878); assay: NVS_ENZ_hCASP5: NovaScreen (NVS) Enzymatic Assay for human Caspase 5 (CASP5) (AID 2283137)
# Outline: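 Recombinant E. coli-expressed human caspase 5 in a cell-free enzyme assay; fluorescence intensity read 2 hours after chemical dosing. Single-concentration duplicate screen at 25 uM, then concentration-response up to 50 uM for hits; DMSO negative control.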
# [7] = target: human Beta-secretase (BACE), BACE1 (gene 23621) (UniProt P56817); assay: NVS_ENZ_hBACE: NovaScreen (NVS) Enzymatic Assay for human Beta-secretase (BACE) (AID 2283140);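 further: hits are inhibitors that reduce fluorescent substrate signal versus DMSO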
# Outline: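 Cell-free fluorescence-intensity assay of recombinant BACE1 expressed in SF9 cells, read 1 hour after dosing. Loss of signal indicates reduced protease activity, fitted relative to DMSO negative control. Primary screen at 25 uM in duplicate; actives followed in concentration series.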
# [8] = target: human Caspase 4 (CASP4), CASP4 (gene 837) (UniProt P49662); assay: NVS_ENZ_hCASP4: NovaScreen (NVS) Enzymatic Assay for human Caspase 4 (CASP4) (AID 2283143)
# Outline: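 The cell-free assay used E. coli-expressed enzyme with a fluorogenic substrate, read 2 h after dosing. Signal loss was scored versus DMSO. Screening was in duplicate at 25 uM, then singleton concentration-response up to 50 uM.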
# [9] = target: human CYP4F12, CYP4F12 (gene 66002) (UniProt Q9HCS2); assay: NVS_ADME_hCYP4F12: NovaScreen (NVS) CYP450-related Enzyme Activity (ADME) Assay for human CYP4F12 (AID 2283111)
# Outline: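 Cell-free fluorescence assay of recombinant human CYP4F12 activity on a specific substrate, read 0.5 h after dosing. Primary screen in duplicate at 10 uM, then concentration series for actives; loss of signal fitted against acetonitrile negative control.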
# [10] = target: human CYP2D6, CYP2D6 (gene 1565) (UniProt P10635); assay: NVS_ADME_hCYP2D6: NovaScreen (NVS) CYP450-related Enzyme Activity (ADME) Assay for human CYP2D6 (AID 2283107)
# Outline: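 Cell-free assay using recombinant enzyme expressed in insect cells, with fluorescence-intensity readout of enzyme activity 1 hour after chemical dosing. Loss of signal versus acetonitrile negative control indicates inhibition. Primary screen ran in duplicate at 10 uM; actives were retested in concentration series.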
# [11] = target: human AKT serine/threonine Kinase 2 (AKT2), AKT2 (gene 208) (UniProt P31751); assay: NVS_ENZ_hAKT2: NovaScreen (NVS) Enzymatic Assay for human AKT serine/threonine Kinase 2 (AKT2) (AID 2283141)
# Outline: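 Cell-free fluorescence/electrophoretic mobility shift readout of recombinant human AKT2 activity, 1 h after chemical dosing. Duplicate primary screen at 25 uM, then singleton concentration-response up to 50 uM; loss of signal versus DMSO baseline.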
# [12] = target: human Aurora Kinase A - serine/threonine-protein Kinase 6 (AurA), AURKA (gene 6790) (UniProt O14965); assay: NVS_ENZ_hAurA: NovaScreen (NVS) Enzymatic Assay for human Aurora Kinase A - serine/threonine-protein Kinase 6 (AurA) (AID 2283142)
# Outline: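 Cell-free enzymatic assay with human Aurora A, 1 hour after dosing. Fluorescent substrate turnover detected after electrophoretic mobility shift separation of substrate and product. Screened at 25 uM, actives retested in concentration-response up to 50 uM.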
# [13] = target: human Caspase 8 (CASP8), CASP8 (gene 841) (UniProt Q14790); assay: NVS_ENZ_hCASP8: NovaScreen (NVS) Enzymatic Assay for human Caspase 8 (CASP8) (AID 2283146)
# Outline: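 E. coli-expressed enzyme was used in a cell-free fluorogenic substrate assay read 1 h after dosing. Loss of signal was scored relative to DMSO, and the primary screen was run in duplicate at 25 uM.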
# Chain of human CYP2C9, CYP2C9 (gene 1559) (P11712 whole entry, looked up): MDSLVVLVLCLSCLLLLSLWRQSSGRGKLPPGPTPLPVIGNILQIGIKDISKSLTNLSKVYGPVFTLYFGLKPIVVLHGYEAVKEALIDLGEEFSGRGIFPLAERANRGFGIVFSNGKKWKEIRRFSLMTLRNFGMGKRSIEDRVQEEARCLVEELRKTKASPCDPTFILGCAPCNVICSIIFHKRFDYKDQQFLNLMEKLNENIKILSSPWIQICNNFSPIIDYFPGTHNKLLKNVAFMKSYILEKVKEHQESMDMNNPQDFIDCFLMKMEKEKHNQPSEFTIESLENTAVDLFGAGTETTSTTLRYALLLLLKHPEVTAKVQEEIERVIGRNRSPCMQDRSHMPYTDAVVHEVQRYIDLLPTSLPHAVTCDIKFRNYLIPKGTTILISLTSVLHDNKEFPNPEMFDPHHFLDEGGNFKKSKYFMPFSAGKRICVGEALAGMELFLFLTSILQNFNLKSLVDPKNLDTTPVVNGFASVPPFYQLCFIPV
# Chain of human CYP4F12, CYP4F12 (gene 66002) (Q9HCS2 whole entry, looked up): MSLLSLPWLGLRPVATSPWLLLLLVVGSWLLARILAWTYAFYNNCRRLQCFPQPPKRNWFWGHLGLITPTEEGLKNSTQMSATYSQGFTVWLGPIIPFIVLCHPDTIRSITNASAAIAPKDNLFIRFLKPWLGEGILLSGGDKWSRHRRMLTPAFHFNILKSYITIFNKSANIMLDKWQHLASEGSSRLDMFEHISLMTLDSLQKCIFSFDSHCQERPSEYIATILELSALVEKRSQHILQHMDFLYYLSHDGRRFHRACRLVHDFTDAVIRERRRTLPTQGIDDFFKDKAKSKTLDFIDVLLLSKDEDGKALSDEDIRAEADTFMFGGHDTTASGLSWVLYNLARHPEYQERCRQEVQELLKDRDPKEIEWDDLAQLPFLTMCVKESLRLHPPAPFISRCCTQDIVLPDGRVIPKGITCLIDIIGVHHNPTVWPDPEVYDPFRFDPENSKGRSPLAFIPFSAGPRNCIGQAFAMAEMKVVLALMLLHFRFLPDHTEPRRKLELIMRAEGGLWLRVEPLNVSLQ
# Chain of human CYP2D6, CYP2D6 (gene 1565) (P10635 whole entry, looked up): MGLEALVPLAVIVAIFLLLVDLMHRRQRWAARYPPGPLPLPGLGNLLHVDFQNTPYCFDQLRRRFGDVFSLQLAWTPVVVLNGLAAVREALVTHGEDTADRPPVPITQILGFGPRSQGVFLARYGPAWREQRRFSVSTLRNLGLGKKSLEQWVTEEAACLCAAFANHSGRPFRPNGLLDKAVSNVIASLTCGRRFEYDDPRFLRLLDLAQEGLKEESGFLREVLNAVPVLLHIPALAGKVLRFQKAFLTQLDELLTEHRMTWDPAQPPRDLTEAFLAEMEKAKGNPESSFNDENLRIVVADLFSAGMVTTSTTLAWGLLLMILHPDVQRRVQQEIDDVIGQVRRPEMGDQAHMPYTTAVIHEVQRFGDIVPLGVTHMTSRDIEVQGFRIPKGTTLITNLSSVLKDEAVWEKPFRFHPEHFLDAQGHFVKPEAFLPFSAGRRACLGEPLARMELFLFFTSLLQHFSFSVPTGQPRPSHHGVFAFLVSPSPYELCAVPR
# Chain of Cytochrome P450 3A4 (Homo sapiens) (P08684 whole entry, looked up): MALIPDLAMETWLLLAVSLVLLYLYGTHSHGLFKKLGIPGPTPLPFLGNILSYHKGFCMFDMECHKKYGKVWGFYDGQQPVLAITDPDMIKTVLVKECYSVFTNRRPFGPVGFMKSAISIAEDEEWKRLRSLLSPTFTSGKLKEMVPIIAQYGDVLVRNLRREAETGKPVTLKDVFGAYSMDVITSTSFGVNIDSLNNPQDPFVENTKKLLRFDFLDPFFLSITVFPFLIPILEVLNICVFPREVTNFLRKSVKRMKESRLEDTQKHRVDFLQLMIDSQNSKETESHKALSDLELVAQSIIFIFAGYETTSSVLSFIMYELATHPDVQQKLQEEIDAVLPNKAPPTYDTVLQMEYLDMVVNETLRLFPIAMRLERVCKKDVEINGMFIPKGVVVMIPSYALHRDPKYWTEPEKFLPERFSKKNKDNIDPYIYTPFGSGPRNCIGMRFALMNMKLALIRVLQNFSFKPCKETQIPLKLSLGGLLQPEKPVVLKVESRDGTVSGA
# Chain of human Acetylcholinesterase (AChE), ACHE (gene 43) (P22303 whole entry, looked up): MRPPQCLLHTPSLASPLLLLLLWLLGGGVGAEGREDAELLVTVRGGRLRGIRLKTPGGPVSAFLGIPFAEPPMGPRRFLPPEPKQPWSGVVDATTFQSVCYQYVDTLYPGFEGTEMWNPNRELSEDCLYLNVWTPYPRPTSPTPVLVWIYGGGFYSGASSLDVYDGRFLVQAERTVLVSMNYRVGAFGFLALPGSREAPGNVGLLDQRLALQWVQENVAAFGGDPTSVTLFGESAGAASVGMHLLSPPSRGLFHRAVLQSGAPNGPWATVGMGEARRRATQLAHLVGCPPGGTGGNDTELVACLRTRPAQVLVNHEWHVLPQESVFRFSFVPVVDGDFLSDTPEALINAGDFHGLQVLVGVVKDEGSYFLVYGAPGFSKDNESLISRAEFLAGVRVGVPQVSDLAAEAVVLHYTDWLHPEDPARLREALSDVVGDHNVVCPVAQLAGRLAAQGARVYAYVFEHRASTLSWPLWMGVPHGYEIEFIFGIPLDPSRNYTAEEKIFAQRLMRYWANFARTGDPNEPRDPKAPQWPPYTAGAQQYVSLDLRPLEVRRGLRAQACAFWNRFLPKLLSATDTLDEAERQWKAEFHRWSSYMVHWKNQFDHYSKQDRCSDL
# Chain of human Beta-secretase (BACE), BACE1 (gene 23621) (P56817 whole entry, looked up): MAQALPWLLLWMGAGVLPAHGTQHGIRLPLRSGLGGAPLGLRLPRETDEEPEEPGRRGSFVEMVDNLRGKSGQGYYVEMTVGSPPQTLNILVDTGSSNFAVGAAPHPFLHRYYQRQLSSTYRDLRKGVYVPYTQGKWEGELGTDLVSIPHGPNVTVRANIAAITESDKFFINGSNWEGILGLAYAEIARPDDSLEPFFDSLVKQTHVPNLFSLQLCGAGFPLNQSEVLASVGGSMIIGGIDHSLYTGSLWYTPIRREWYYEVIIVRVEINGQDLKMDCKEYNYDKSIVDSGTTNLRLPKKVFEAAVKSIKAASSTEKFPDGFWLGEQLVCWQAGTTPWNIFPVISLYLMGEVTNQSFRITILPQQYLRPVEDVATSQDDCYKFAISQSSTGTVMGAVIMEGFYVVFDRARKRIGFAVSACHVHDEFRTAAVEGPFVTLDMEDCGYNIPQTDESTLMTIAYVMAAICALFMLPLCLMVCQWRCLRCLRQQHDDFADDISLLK
# Chain of human Caspase 4 (CASP4), CASP4 (gene 837) (P49662 whole entry, looked up): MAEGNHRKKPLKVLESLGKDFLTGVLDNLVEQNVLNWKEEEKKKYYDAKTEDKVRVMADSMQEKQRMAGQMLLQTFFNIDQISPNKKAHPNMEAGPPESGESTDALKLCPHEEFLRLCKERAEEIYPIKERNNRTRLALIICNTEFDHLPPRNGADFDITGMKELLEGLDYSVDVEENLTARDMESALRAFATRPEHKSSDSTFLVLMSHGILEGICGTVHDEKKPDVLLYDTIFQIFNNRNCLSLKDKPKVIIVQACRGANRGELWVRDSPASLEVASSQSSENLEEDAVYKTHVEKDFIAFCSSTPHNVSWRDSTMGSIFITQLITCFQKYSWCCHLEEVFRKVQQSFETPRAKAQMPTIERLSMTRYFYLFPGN
# Chain of human AMP-activated Protein Kinase, alpha 1 (AMPKa1), PRKAA1 (gene 5562) (Q13131 whole entry, looked up): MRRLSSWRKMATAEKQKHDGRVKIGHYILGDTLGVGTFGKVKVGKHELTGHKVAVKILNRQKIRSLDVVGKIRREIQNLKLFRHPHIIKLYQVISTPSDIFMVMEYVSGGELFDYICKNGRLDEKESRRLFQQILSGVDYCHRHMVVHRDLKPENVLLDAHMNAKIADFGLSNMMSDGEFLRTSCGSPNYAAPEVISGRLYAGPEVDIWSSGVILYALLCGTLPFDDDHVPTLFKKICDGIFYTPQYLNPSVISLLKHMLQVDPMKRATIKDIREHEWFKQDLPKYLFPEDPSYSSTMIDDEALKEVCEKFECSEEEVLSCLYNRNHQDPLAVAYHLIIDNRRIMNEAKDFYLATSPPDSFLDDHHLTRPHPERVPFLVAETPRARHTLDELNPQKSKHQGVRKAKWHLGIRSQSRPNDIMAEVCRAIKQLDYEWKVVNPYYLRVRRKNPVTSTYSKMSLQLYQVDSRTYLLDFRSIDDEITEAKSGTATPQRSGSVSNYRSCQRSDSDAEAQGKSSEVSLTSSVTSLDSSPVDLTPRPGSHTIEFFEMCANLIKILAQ
# Chain of human AKT serine/threonine Kinase 2 (AKT2), AKT2 (gene 208) (P31751 whole entry, looked up): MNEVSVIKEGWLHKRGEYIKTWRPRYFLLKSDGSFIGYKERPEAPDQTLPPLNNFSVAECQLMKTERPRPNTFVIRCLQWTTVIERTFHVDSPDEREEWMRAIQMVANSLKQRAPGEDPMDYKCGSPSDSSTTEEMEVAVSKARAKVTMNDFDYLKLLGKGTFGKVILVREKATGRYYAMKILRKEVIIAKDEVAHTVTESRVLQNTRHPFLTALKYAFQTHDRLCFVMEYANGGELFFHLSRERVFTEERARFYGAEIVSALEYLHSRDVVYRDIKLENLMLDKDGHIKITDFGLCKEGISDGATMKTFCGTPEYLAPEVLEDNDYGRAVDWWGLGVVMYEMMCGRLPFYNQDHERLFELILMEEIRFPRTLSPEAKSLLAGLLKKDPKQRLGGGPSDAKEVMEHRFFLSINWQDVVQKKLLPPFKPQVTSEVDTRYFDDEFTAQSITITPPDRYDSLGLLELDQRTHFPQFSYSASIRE
# Chain of human Caspase 5 (CASP5), CASP5 (gene 838) (P51878 whole entry, looked up): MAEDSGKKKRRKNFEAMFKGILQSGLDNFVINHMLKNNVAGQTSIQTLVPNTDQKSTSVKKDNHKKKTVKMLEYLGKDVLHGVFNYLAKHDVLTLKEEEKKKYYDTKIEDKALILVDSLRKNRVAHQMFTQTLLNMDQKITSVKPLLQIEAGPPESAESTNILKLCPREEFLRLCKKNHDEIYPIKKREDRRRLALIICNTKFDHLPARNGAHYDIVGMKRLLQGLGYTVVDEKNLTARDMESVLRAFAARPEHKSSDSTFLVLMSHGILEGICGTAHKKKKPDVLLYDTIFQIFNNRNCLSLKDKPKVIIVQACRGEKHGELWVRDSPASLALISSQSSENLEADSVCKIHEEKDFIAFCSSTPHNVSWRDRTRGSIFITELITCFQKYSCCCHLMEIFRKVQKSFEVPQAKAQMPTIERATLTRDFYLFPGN
structure (smiles),measurement,setting,value
OCCOCCO,outcome,[1],inactive
CO[C@@H]1[C@H](OC(=O)NC(=O)CCl)CC[C@]2(CO2)[C@H]1[C@@]1(C)O[C@@H]1CC=C(C)C,AC50,[1],2.38 µM (active)
same,AC50,[2],2.21 µM (active)
Oc1ccc2ccc3cccc4ccc1c2c34,AC50,[3],2.53 µM (active)
same,AC50,[1],6.74 µM (active)
same,AC50,[4],7.92 µM (active)
same,AC50,[5],6.02 µM (active)
same,AC50,[6],5.32 µM (active)
same,AC50,[7],8.84 µM (active)
same,AC50,[8],5.26 µM (active)
CCOc1cccc(C2(N3CCN(c4ccccc4)CC3)CCC(C)CC2)c1 (stereo unspecified),AC50,[9],4.36 µM (active)
Nc1ccc(Cc2ccc(N)cc2)cc1,AC50,[2],14.4 µM (active)
CCCCCCCCn1sccc1=O,AC50,[10],7.91 µM (active)
same,AC50,[3],7.51 µM (active)
same,AC50,[1],8.75 µM (active)
same,AC50,[2],6.04 µM (active)
same,outcome,[11],inactive
Nc1ccc(Oc2ccc(N)cc2)cc1,outcome,[10],inactive
same,AC50,[1],7.04 µM (active)
same,outcome,[2],inactive
CCC12COCN1COC2,AC50,[3],3.73 µM (active)
Clc1ccc(C(c2ccc(Cl)cc2)C(Cl)Cl)cc1,AC50,[2],4.79 µM (active)
CC(C)(C)C(O)(CCc1ccc(Cl)cc1)Cn1cncn1 (stereo unspecified),AC50,[3],6 µM (active)
same,AC50,[1],5.27 µM (active)
same,AC50,[2],0.698 µM (active)
same,outcome,[12],inactive
O=[N+]([O-])C(Br)(CO)CO,outcome,[10],inactive
same,AC50,[3],3.26 µM (active)
same,outcome,[1],inactive
same,AC50,[2],1.93 µM (active)
same,AC50,[4],29.5 µM (active)
Nc1ccc(N=Nc2ccccc2)cc1,outcome,[10],inactive
same,AC50,[3],7.26 µM (active)
same,outcome,[9],inactive
same,AC50,[2],6.47 µM (active)
same,outcome,[8],inactive
same,outcome,[13],inactive
Cc1ccc([N+](=O)[O-])cc1,outcome,[9],inactive
Cc1cc(N=Nc2ccccc2C)ccc1N,AC50,[3],4.5 µM (active)
same,AC50,[2],2.69 µM (active)
same,AC50,[7],25 µM (active)
